SMILES strings stand for the structures. Calls of active or inactive are those of the source. Unless noted, how the calls were made is not given here.

Experiment [1] concerns Wnt5a (protein binding on small-molecule microarray). Description: Wnt5a binders on small-molecule microarray, primary screen, biophysical, 635/667 nm fluorescence (AID 1142).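 Further: fluorescence read at 667 nm with signal to noise per printed feature.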 Conditions: 635 nm fluorescence, higher = more signal.
A short description of experiment [2]: cell viability in Huh7 cells, primary screen, cytotoxicity control for HCV replication inhibitor project, CellTiter-Glo luminescence, basal, 48 h (AID 1143).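 Further: Huh7 hepatoma cells carrying a hepatitis C replication reporter with no stimulus; test concentration not given here.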 The conditions noted are these: Huh7 HCV replicon, higher = more signal, called active from +8 up or from −8 down. A general note: ATP-based viability assays read luminescence as a measure of living cells.

Experiment [3] in a line: P. aeruginosa biofilm formation inhibitors, primary screen, PAO1 strain, BacTiter-Glo luminescence, LB-PBS (AID 1144). The conditions noted are these: 12 h, higher = more signal.
The nature of experiment [4]: CREB reporter modulators without forskolin, primary screen, cell-based, PC12, CRE-LacZ reporter, unstimulated (AID 1145). Conditions: no forskolin, luminescence, 4.5 h, higher = more signal, called active from +8 up or from −8 down.
Experiment [5] in a line: CREB reporter modulators under forskolin, primary screen, cell-based, PC12, CRE-LacZ reporter, forskolin-stimulated (AID 1146).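 Further: PC12 cells with 6xCRE LacZ reporter stimulated by forskolin 10 µM; beta-galactosidase reporter signal reflecting CREB driven transcription.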 The conditions noted are these: luminescence, 4.5 h, higher = more signal, called active from +8 up or from −8 down.
In experiment [6] the target is Streptavidin (Streptomyces avidinii) (UniProt P22629). Description: streptavidin binders on small-molecule microarray, primary screen, artefact control for SMM compound annotation, biophysical, 635/667 nm fluorescence (AID 1147).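 Further: signal reflects streptavidin binding to arrayed compounds as a control protein.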 Conditions: streptavidin binding, higher = more signal.
The nature of experiment [7]: small-molecule binders of probe aInhba, primary screen, biochemical, small-molecule microarray, 635/667 nm fluorescence (AID 1148).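 Further: score merges 667nm spot fluorescence with signal-to-noise for antibody binding to printed compounds.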 Conditions: higher = more signal.
The target in experiment [8] is Torsin-1A (Homo sapiens) (UniProt O14656). Description: torsin A binders from cell lysate, primary screen, small-molecule microarray, wild-type, 635/667 nm (AID 1149). The conditions noted are these: COS7 hTOR1A-WT lysate, 635 nm fluorescence, higher = more signal.
Experiment [9] shares this target. Description: small-molecule binders of mutant TOR1A in lysate, primary screen, cell lysate, small-molecule microarray, COS7 lysate, 635/667 nm fluorescence (AID 1150).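 Further: score pools 667 nm emission and signal to noise measuring lysate protein binding.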 Conditions: COS7 hTOR1A mutant lysate, 635 nm fluorescence, higher = more signal.
For experiment [10], the system named is Sonic hedgehog protein (Shh). Description: small-molecule binders of Shh protein, primary screen, biochemical, small-molecule microarray, 635/667 nm fluorescence (AID 1151).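 Further: Shh protein binding to compounds spotted on small-molecule microarray slides; score combines spot fluorescence intensity with signal-to-noise across triplicate slides.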 Conditions: small-molecule microarray binding, 635 nm fluorescence; higher = more signal.
Experiment [11] is described as follows: E. coli DRC41 culture turbidity changes, primary screen, E. coli filamentation inducer project, strain DRC41, OD650, 48 h (AID 1152).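 Further: E. coli MC1000 strain DRC41 lacking acrAB efflux pump and sulA.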 The conditions noted are these: E. coli DRC41 (acrAB sulA), higher = more signal, called active from +8 up or from −8 down.
Experiment [12] is described as follows: small-molecule binders of probe aLefty1, primary screen, biochemical, small-molecule microarray, 635/667 nm fluorescence (AID 1153).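 Further: score merges spot fluorescence with signal-to-noise ratio from the scanned slide images.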 The conditions noted are these: higher = more signal.
Experiment [13] is described as follows: PSAC antagonists in infected red cells, primary screen, cell-based, P. falciparum Indochina, OD700, 1 h (AID 1154). The conditions noted are these: P. falciparum Indochina infected RBC osmotic lysis, higher = more signal, called active from +8 up or from −8 down.
Experiment [14] can be described thus: PSAC antagonists in infected red cells, primary screen, cell-based, P. falciparum Indochina, OD700, 2 h (AID 1155).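 Further: lysis reports solute entry through the parasite surface anion channel PSAC; channel blockers reduce lysis of infected cells.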 Conditions: P. falciparum Indochina infected erythrocytes, osmotic lysis OD700; higher = more signal, called active from +8 up or from −8 down.
Experiment [15] is described as follows: osmotic lysis modulators in infected erythrocytes, primary screen, PSAC antagonist project, cell-based, P. falciparum Indochina, OD700, 3 h (AID 1156). Conditions: higher = more signal, called active from +8 up or from −8 down.
A short description of experiment [16]: PSAC antagonists in infected red cells, primary screen, cell-based, P. falciparum Indochina, OD700, 18 h (AID 1157). Conditions: P. falciparum Indochina infected erythrocytes, osmotic lysis OD700, 18 h; higher = more signal, called active from +8 up or from −8 down.
Experiment [17] is described as follows: modulators of S6 phosphorylation in cells, primary screen, cell-based, A549, cytoblot, luminescence, serum-stimulated (AID 1158).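 Further: serum-stimulated A549 lung adenocarcinoma cells; signal is phosphorylated S6 detected by cytoblot immunostaining with HRP secondary.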 The conditions noted are these: A549 phospho-S6 cytoblot, 5 h, higher = more signal.
The target of experiment [18] is NADPH oxidase 2 (Homo sapiens) (UniProt P04839). Kind of experiment: NOX2-dependent H2O2 signal modulators, primary screen, NOX inhibitor project, cell-based, HEK293-NOX2, PMA-stimulated, Amplex Red fluorescence (AID 1159). Further: test concentration not given here. The conditions noted are these: 45 min, higher = more signal, called active from +8 up or from −8 down.
The target of experiment [19] is NADPH oxidase 4 (Homo sapiens) (UniProt Q9NPH5). Description: NOX4-dependent H2O2 signal modulators, primary screen, NOX inhibitor project, cell-based, HEK293-NOX4, tetracycline-induced, Amplex Red fluorescence (AID 1160). The conditions noted are these: 45 min, higher = more signal, called active from +8 up or from −8 down.
The target in experiment [20] is NADPH oxidase 5 (Homo sapiens) (UniProt Q96PH1). Description: NOX5-dependent H2O2 signal modulators, primary screen, NOX inhibitor project, cell-based, HEK293-NOX5, Amplex Red fluorescence (AID 1161). The conditions noted are these: HEK293-NOX5, ionomycin, 45 min, higher = more signal.
Sequence of NADPH oxidase 5 (Homo sapiens) (Q96PH1 whole entry, looked up): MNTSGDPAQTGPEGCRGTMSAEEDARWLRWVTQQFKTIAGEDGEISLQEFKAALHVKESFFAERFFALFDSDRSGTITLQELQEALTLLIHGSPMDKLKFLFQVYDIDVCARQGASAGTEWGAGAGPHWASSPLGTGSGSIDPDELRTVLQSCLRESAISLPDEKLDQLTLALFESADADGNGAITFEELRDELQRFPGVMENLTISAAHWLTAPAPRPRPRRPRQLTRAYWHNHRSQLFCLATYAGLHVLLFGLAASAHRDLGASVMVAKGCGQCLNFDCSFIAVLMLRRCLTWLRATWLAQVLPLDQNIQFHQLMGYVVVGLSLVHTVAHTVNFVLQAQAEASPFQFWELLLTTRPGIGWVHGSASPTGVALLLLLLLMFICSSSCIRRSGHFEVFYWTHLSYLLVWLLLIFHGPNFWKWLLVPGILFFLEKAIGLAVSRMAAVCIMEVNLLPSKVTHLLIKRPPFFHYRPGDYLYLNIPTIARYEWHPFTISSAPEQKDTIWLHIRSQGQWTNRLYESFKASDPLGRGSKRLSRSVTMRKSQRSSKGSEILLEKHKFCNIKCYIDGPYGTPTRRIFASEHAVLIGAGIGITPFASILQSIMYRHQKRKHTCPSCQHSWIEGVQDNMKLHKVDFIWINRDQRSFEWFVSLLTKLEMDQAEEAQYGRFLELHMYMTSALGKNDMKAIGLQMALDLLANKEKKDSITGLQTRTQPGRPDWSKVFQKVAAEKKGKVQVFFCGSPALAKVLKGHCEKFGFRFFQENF

Sequence of Torsin-1A (Homo sapiens) (O14656 whole entry, looked up): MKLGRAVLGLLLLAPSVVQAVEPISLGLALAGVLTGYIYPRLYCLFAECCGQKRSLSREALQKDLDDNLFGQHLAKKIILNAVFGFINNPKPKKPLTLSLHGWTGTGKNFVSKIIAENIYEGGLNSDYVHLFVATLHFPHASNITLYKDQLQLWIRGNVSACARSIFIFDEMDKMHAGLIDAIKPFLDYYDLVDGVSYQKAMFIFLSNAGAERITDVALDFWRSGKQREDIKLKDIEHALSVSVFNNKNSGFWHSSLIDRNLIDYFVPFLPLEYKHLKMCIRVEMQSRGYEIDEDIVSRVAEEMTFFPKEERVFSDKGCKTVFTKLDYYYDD
Sequence of NADPH oxidase 4 (Homo sapiens) (Q9NPH5 whole entry, looked up): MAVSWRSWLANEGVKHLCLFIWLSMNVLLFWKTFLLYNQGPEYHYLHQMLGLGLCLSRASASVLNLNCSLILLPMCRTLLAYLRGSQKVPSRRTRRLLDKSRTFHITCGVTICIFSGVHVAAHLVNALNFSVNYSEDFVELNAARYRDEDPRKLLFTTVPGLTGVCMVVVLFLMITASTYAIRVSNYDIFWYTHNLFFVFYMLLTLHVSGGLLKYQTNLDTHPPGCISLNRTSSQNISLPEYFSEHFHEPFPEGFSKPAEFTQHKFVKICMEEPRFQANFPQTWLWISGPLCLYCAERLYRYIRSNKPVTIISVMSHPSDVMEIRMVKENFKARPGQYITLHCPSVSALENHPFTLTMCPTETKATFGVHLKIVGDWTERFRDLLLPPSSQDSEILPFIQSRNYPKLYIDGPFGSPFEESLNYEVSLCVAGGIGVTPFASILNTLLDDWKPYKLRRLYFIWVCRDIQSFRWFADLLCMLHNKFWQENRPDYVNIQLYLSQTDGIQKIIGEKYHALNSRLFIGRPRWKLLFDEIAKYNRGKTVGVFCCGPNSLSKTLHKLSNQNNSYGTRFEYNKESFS
Sequence of NADPH oxidase 2 (Homo sapiens) (P04839 whole entry, looked up): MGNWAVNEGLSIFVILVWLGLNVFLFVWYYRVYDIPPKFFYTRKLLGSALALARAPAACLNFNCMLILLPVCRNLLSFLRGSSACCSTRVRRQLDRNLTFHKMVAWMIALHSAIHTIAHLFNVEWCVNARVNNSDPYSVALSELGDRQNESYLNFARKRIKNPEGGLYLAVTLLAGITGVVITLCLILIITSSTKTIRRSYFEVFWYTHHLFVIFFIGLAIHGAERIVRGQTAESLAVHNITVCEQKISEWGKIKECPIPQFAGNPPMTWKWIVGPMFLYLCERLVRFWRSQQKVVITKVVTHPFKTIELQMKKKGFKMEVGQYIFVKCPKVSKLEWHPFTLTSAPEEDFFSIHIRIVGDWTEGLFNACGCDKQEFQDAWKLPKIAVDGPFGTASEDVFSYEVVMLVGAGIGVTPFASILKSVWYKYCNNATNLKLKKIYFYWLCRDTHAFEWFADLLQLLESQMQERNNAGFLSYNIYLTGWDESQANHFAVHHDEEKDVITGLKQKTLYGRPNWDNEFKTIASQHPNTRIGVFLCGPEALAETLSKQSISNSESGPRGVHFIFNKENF
Sequence of Streptavidin (Streptomyces avidinii) (P22629 whole entry, looked up): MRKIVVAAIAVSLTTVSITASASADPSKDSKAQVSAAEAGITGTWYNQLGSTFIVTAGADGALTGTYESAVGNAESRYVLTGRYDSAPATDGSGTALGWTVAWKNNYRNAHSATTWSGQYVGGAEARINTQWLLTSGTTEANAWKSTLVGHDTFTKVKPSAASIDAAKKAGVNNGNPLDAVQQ

Consider `CC(=O)NCCCC[C@@H]1NC(=O)[C@H]2C[C@@H](C(=O)O)[C@@H](c3ccc(O)cc3)N2C1=O`, for which the composite z-score worked out at 0.176 in experiment [1]; 0.481 in [6]; 0.0589 in [7]; 0.928 in the experiment with Torsin-1A (Homo sapiens) [8]; 1.69 with Torsin-1A (Homo sapiens) [9]; 2.02 in experiment [10]. Besides, the composite z-score in [12] is 0.249. Besides, the z-score in [2] is -0.798 (inactive); in experiment [3], -0.0331 (inactive); in [4], 5.71 (inactive); in experiment [5], 7.82 (inactive); in experiment [11] it was -0.73 (inactive); in [13] it was 2.25 (inactive). In addition, the z-score in experiment [14] was 2.24 (inactive); in experiment [15] it was -0.368 (inactive); in experiment [16], 0.912 (inactive); in experiment [17], -1.14; in experiment [18] it was 1.61 (inactive); in [19], 0.625 (inactive). The compound also yielded a z-score in [20] of 1.64.
`CCOC(=O)C[C@H]1[C@H](OC(=O)c2ccc(C(=O)c3ccccc3)cc2)[C@@H](NC(=O)c2ccccc2)c2cc(OCCCO)ccc2N1C(=O)c1ccccc1`: the composite z-score in experiment [1] was 0.261; in [6] it was 0.512; in experiment [7], 0.0541; with Torsin-1A (Homo sapiens) [8] it was 0.138; with Torsin-1A (Homo sapiens) [9], 0.628; in experiment [10] it was 0.907. In [12], the composite z-score stood at 0.228. The z-score in experiment [2] is -0.622 (inactive); in [3], -0.948 (inactive); in experiment [4], -0.346 (inactive); in experiment [5] it was 1.13 (inactive); in experiment [11] it was -0.402 (inactive); in experiment [13], 2.54 (inactive). The z-score is 0.218 (inactive) in experiment [14]; 0.0495 (inactive) in [15]; 0.357 (inactive) in experiment [16]; -0.294 in experiment [17]; -0.613 (inactive) in [18]; 0.646 (inactive) in experiment [19]. This compound also displayed a z-score in experiment [20] of 0.0914.
Take `[N-]=[N+]=Nc1ccccc1[C@H]1OC(c2ccc(OCCCO)cc2)=N[C@@]1(CCS(=O)(=O)c1ccccc1)C(=O)NCc1ccccc1`: the composite z-score in experiment [1] was determined as 0.768; in [6] it was 1.47; in experiment [7] it was 0.204; in the experiment with Torsin-1A (Homo sapiens) [8], 0.503; with Torsin-1A (Homo sapiens) [9], 0.786; in [10], 0.0239. Also, in [12], the composite z-score came to 0.373. The z-score in [2] is -2.65 (inactive); in [3] it was 0.0905 (inactive); in [4] it was 1.26 (inactive); in experiment [5] it was -0.504 (inactive); in experiment [11], -0.795 (inactive); in experiment [13] it was 28.1 (active). The z-score was 27.8 (active) in [14]; 1.64 (inactive) in experiment [15]; 1.92 (inactive) in experiment [16]; -0.234 in experiment [17]; 0.443 (inactive) in [18]; 0.184 (inactive) in [19]. This compound yielded a z-score in experiment [20] of -0.852.
On to `COc1cc(OC)c(C(O)C2C=CC3C(=O)NC(=O)C3N2Nc2ccccn2)cc1Br` (stereo not given), for which the composite z-score in experiment [1] was 0.364; in experiment [6] it was -0.118; in [7], -0.0791; in the experiment with Torsin-1A (Homo sapiens) [8], -0.105; in the experiment with Torsin-1A (Homo sapiens) [9], 0.197; in [10], 0.754. In experiment [12], this compound showed a composite z-score of -0.172. Also, the z-score in experiment [2] was 0.996 (inactive); in experiment [3] it was -0.874 (inactive); in [4], -0.326 (inactive); in [5], -0.527 (inactive); in experiment [11], -0.718 (inactive); in experiment [13], 1.54 (inactive). The z-score in [14] was 0.783 (inactive); in experiment [15], 0.332 (inactive); in experiment [16], 0.876 (inactive); in experiment [17], -0.732; in experiment [18], -0.0691 (inactive); in [19], -2.81 (inactive). Moreover, in [20], the z-score is -2.05.
As for `O=C1C2C=CC(C(O)c3ccc4c(c3)OCO4)N(Nc3ccc([N+](=O)[O-])cc3)C2C(=O)N1c1ccccc1` (stereo not given), the composite z-score in experiment [1] is -0.0509; in experiment [6], 0.145; in experiment [7], -0.0178; with Torsin-1A (Homo sapiens) [8], -0.0053; in the experiment with Torsin-1A (Homo sapiens) [9], 0.17; in experiment [10], -0.199. The compound also yielded a composite z-score in experiment [12] of -0.101. Besides, the z-score in experiment [2] is -0.954 (inactive); in experiment [3], 0.105 (inactive); in experiment [4], -0.116 (inactive); in experiment [5] it was -0.222 (inactive); in [11], -0.81 (inactive); in [13], 18.1 (active). The z-score in experiment [14] is 3.98 (inactive); in experiment [15], 1.4 (inactive); in experiment [16], 1.66 (inactive); in experiment [17] it was -0.363; in experiment [18], -1 (inactive); in experiment [19], -3.31 (inactive). For the same compound, the z-score in [20] was -2.1.
In the case of `O=C1OCCC/C=C\[C@H]2OC34C=CCN(c5ccc6ccccc6c5)C(=O)[C@H]3N(CCCCCO)C(=O)[C@@H]4C12` (stereo not given in full), the composite z-score in [1] is -0.591; in experiment [6], -0.773; in [7], -0.209; with Torsin-1A (Homo sapiens) [8] it was -2.04; in the experiment with Torsin-1A (Homo sapiens) [9] it was -1.51; in experiment [10] it was -0.0295. Also, the composite z-score in experiment [12] was -0.147. Also, the z-score was 0.123 (inactive) in experiment [2]; 2.33 (inactive) in experiment [3]; 0.601 (inactive) in experiment [4]; 0.106 (inactive) in [5]; -0.829 (inactive) in [11]; 0.29 (inactive) in [13]. Moreover, the z-score is -0.0458 (inactive) in experiment [14]; -0.455 (inactive) in [15]; -0.181 (inactive) in experiment [16]; -0.839 in experiment [17]; 0.814 (inactive) in experiment [18]; -0.15 (inactive) in experiment [19]. Also, the z-score in experiment [20] came to 1.58.
`CCOC(=O)C1=CC[C@@H](c2ccc(C(F)(F)F)cc2)N(S(=O)(=O)c2ccc(C)cc2)[C@H]1c1ccccc1`: the composite z-score in experiment [1] amounted to 0.328; in [6] it was 1.5; in experiment [7] it was 0.316; in the experiment with Torsin-1A (Homo sapiens) [8], 0.504; in the experiment with Torsin-1A (Homo sapiens) [9] it was 0.658; in experiment [10] it was 0.0252. Moreover, in [12], the composite z-score came out at 0.373. In addition, the z-score in experiment [2] was -4.89 (inactive); in [3], 1.43 (inactive); in experiment [4] it was 0.986 (inactive); in experiment [5], -0.052 (inactive); in experiment [11], -0.734 (inactive); in experiment [13] it was 1.62 (inactive). Also, the z-score in experiment [14] was 1.61 (inactive); in experiment [15], 0.84 (inactive); in [16], 0.828 (inactive); in [17] it was -0.356; in experiment [18] it was 0.803 (inactive); in experiment [19], -0.658 (inactive). In [20], the z-score is -0.601.
Regarding `CN1CCC(CCCO)=CC1c1cccs1` (stereo not given), the composite z-score in experiment [1] is -0.142; in experiment [6], -0.131; in [7], -0.128; with Torsin-1A (Homo sapiens) [8] it was -0.214; with Torsin-1A (Homo sapiens) [9], -0.122; in experiment [10], 0.834. In addition, the composite z-score in experiment [12] was -0.103. The z-score was 0.504 (inactive) in [2]; 0.519 (inactive) in [3]; -0.145 (inactive) in [4]; 1.84 (inactive) in experiment [5]; -0.193 (inactive) in experiment [11]; 1.77 (inactive) in experiment [13]. In addition, the z-score was 0.144 (inactive) in experiment [14]; -0.311 (inactive) in [15]; 0.0874 (inactive) in experiment [16]; 0.362 in experiment [17]; 0.151 (inactive) in [18]; 0.249 (inactive) in [19]. Also, the z-score in experiment [20] was -0.115.

Values taken from PubChem BioAssay.
